Test results from PubChem BioAssay (NCATS).
Inconclusive results are not listed. A call without a number means that no potency is given here. Calls of active or inactive are those of the source. Calls follow the shape of the dose curve; as a rule, active = well fitted curve in the direction sought with a large enough effect; inconclusive = small, poorly fitted or top-dose-only effect, or another doubt; inactive = no such curve, though single readings can be large; an effect the other way counts as inactive or inconclusive.

Assays:
[1] = target: Glutathione peroxidase 1 (Homo sapiens) (UniProt P07203); experiment: Primary qHTS Assay for Inhibitors of Recombinant Selenoprotein Glutathione Peroxidase 1 (GPX1) (AID 1845191); also: nearly all actives have a fitted effect of over 65% in size
How it was run: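 Recombinant GPX1 (10 nM final) was preincubated with compound for 30 min at room temperature, then reacted with 1 mM GSH, 0.5 mM CHP, 0.5 mM NADPH and 100 nM glutathione reductase; NADPH fluorescence (340/450 nm) was read at 0 and 15 min.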

[2] = target: Phospholipid hydroperoxide glutathione peroxidase GPX4 (Homo sapiens) (UniProt P36969); experiment: Primary qHTS Assay for Inhibitors of Recombinant Selenoprotein Glutathione Peroxidase 4 (GPX4) (AID 1845192); also: nearly all actives have a fitted effect of over 65% in size
How it was run: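 GR-coupled readout: 100 nM GR, 1 mM GSH, 0.5 mM NADPH; NADPH fluorescence (ex 340/em 450 nm) read at t=0 and after 15 min RT. GPX4 200 nM, preincubated 30 min with compound; substrate 0.5 mM CHP.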

[3] = Quantitative High-Throughput drug screen in 47 multiple myeloma cell lines against the NCATS MIPE library collection: FR4_PLB cell viability assay (AID 1918924; also: nearly all actives have a fitted effect of over 35% in size; also: potency is read from the fitted curve at half-maximal effect)
How it was run: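 CellTiter-Glo luminescence (ATP) after 48 h compound exposure, 37C/5% CO2; 500 cells/well; MIPE 4.0 approved/investigational drugs pinned in; DMSO = 100%, media only = 0% viability.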

[4] = Quantitative High-Throughput drug screen in 47 multiple myeloma cell lines against the NCATS MIPE library collection: AMO1_DSMZ cell viability assay (AID 1918927; also: nearly all actives have a fitted effect of over 30% in size; also: potency is read from the fitted curve at half-maximal effect)
How it was run: (§1)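 Primary qHTS used for cherry-picking: cells at 500/well, library compounds for 48 h (37C, 5% CO2), luminescent ATP assay.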

[5] = Quantitative High-Throughput drug screen in 47 multiple myeloma cell lines against the NCATS MIPE library collection: ARP1_JJKsccF8 cell viability assay (AID 1918928; also: nearly all actives have a fitted effect of over 40% in size; also: potency is read from the fitted curve at half-maximal effect)
How it was run: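 Luminescence from CellTiter-Glo, taken after 5 min at room temperature, reports cellular ATP as viability. Cells (500 per well) had been treated 48 h at 37 °C with MIPE 4.0 compounds, scaled between DMSO and medium-only controls.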

[6] = Quantitative High-Throughput drug screen in 47 multiple myeloma cell lines against the NCATS MIPE library collection: EJM_DSMZ cell viability assay (AID 1918926; also: nearly all actives have a fitted effect of over 30% in size; also: potency is read from the fitted curve at half-maximal effect)
How it was run: as §1

[7] = Quantitative High-Throughput drug screen in 47 multiple myeloma cell lines against the NCATS MIPE library collection: Delta47_JCRB cell viability assay (AID 1918925; also: nearly all actives have a fitted effect of over 45% in size; also: potency is read from the fitted curve at half-maximal effect)
How it was run: as §1

[8] = target: Luciferin 4-monooxygenase (Photinus pyralis) (UniProt P08659); experiment: Primary firefly luciferase (FLuc) qHTS assay for identification of artifact compounds. (AID 1845220); also: series mostly up to about 54 µM; nearly all actives have a fitted effect of over 60% in size
How it was run: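 qHTS, 15 min compound preincubation with substrate (10 uM luciferin, 10 uM ATP) at RT, then 10 nM FLuc; 5 min; luminescence; % inhibition vs no-enzyme/DMSO controls, 4-parameter Hill fit.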

[9] = Primary fluorescence-based thiol-reactive (MSTI) qHTS assay for identification of artifact compounds. (AID 1845221);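 also: series mostly up to about 54 µM; thiol-reactive compounds lower the probe fluorescence signal; nearly all actives have a fitted effect of over 65% in size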
How it was run: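 Compounds were incubated 1 h at room temperature in the dark with the MSTI probe (4 uM) in PBS pH 7.4, 2% DMSO. Signals were normalized between Acetyl-MSTI and MSTI.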

[10] = test system: Nanoluciferase (engineered Oplophorus gracilirostris luciferase); experiment: Primary Nanoluciferase (NLuc) qHTS assay for identification of artifact compounds. (AID 1845222); also: series mostly up to about 54 µM
How it was run: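 Luminescence read-out of secreted NLuc in S16 cell conditioned medium (1:55); compounds tested with 15 min RT preincubation, then Nano-Glo substrate 1:100, 5 min. % inhibition vs no-enzyme and DMSO controls, 4-parameter Hill fit.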

[11] = Primary redox qHTS assay for identification of artifact compounds. (AID 1845223)
How it was run: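 Amplex Red (25 uM) and HRP (250 mU/mL) in HBSS, with compounds for 15 min, then 250 uM DTT for 30 min, room temperature, dark. Fluorescence 525/598 nm read; normalized to DMSO and 10 uM DA3003; Hill fit.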

Sequence of Phospholipid hydroperoxide glutathione peroxidase GPX4 (Homo sapiens) (P36969 whole entry, looked up): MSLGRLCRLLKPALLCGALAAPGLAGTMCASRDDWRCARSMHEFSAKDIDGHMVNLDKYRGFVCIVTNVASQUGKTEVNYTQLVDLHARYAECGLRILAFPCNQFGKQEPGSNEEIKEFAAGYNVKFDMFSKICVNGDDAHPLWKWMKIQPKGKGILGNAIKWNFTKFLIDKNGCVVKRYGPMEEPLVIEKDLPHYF
Sequence of Glutathione peroxidase 1 (Homo sapiens) (P07203 whole entry, looked up): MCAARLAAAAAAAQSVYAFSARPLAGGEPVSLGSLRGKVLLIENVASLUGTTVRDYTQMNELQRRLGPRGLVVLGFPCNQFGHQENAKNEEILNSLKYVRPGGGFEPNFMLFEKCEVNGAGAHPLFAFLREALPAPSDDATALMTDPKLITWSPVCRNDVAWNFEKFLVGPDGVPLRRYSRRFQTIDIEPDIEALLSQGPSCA

SMILES: C[C@H](CCC(=O)O)[C@H]1CCC2C3C[C@H](O)[C@@H]4C[C@H](O)CC[C@]4(C)C3CC[C@@]21C (stereo partly specified)
- Potency [1]: inactive
- Potency [2]: inactive
- Potency [3]: inactive
- Potency [4]: inactive
- Potency [5]: inactive

SMILES: CCCCCCCN(CC)CCCC(O)c1ccc(NS(C)(=O)=O)cc1 (stereo unspecified)
- Potency [1]: inactive
- Potency [2]: inactive
- Potency [3]: inactive
- Potency [4]: 23500 nM (active)
- Potency [5]: inactive

SMILES: CC(N[C@H]1CCCC[C@H]1NC(=O)c1ccc(Cl)cc1)c1cccc2ccccc12 (stereo partly specified)
- Potency [1]: inactive
- Potency [2]: inactive
- Potency [6]: 20900 nM (active)

SMILES: C[N+](C)([O-])CCNc1ccc(NCC[N+](C)(C)[O-])c2c1C(=O)c1c(O)ccc(O)c1C2=O
- Potency [1]: inactive
- Potency [2]: inactive
- Potency [3]: inactive
- Potency [4]: inactive
- Potency [5]: inactive

SMILES: CC(Cc1ccc(O)c(O)c1)(NN)C(=O)O (stereo unspecified)
- Potency [1]: inactive
- Potency [2]: inactive
- Potency [7]: inactive

SMILES: COc1ccc(C=Cc2cc(OC)c(OC)c(OC)c2)cc1NC(=O)[C@H](N)CO
- Potency [1]: inactive
- Potency [2]: inactive
- Potency [6]: 10.5 nM (active)
- Potency [5]: 5.3 nM (active)

SMILES: CCN(CC)CCCCNc1ncc2c(n1)N(C)C(=O)N(c1c(Cl)c(OC)cc(OC)c1Cl)C2
- Potency [1]: inactive
- Potency [2]: inactive
- Potency [6]: 18700 nM (active)
- Potency [4]: inactive

SMILES: O=[N+]([O-])c1cn2c(n1)OC[C@@H](OCc1ccc(OC(F)(F)F)cc1)C2
- Potency [1]: inactive
- Potency [2]: inactive
- Potency [7]: inactive
- Potency [6]: inactive
- Potency [5]: inactive

SMILES: C[C@@H](NCc1cc2ccccc2[nH]1)c1cccc2ccccc12
- Potency [1]: inactive
- Potency [2]: inactive
- Potency [6]: inactive

SMILES: COC(=O)C1C2CC3c4[nH]c5cc(OC)ccc5c4CCN3CC2CC(OC(=O)c2cc(OC)c(OC)c(OC)c2)C1OC (stereo unspecified)
- Potency [1]: inactive
- Potency [3]: 3720 nM (active)

SMILES: CN1C(C(=O)Nc2ccccn2)=C(O)c2sc(Cl)cc2S1(=O)=O
- Potency [1]: inactive
- Potency [2]: inactive
- Potency [7]: 2960 nM (active)
- Potency [5]: 2640 nM (active)

SMILES: C=C(C)[C@@H]1CC[C@]2(C)CC[C@]3(C)[C@H](CC[C@@H]4[C@@]5(C)CC[C@H](O)C(C)(C)[C@H]5CC[C@]43C)[C@@H]12
- Potency [1]: inactive
- Potency [2]: inactive
- Potency [7]: inactive
- Potency [6]: inactive
- Potency [4]: inactive

SMILES: COc1cccc2c1C(=O)c1c(O)c3c(c(O)c1C2=O)C[C@@](O)(C(=O)CO)C[C@@H]3O[C@H]1C[C@H](N)[C@@H](O)[C@H](C)O1
- Potency [1]: inactive
- Potency [2]: inactive
- Potency [7]: 209 nM (active)

SMILES: CCCCCCCCc1ccc(CCC(N)(CO)CO)cc1
- Potency [1]: inactive
- Potency [2]: inactive
- Potency [7]: 5260 nM (active)
- Potency [6]: 23500 nM (active)
- Potency [5]: 10500 nM (active)

SMILES: COc1cc(OC)c(NC(=O)Nc2cc(C)on2)cc1Cl
- Potency [1]: inactive
- Potency [2]: inactive
- Potency [3]: inactive
- Potency [4]: inactive
- Potency [5]: inactive

SMILES: Cn1cc(-c2ccc3ncc(Cc4ccc5ncccc5c4)n3n2)cn1
- Potency [1]: inactive
- Potency [8]: inactive
- Potency [9]: inactive
- outcome [10]: inactive
- Potency [11]: inactive
- Potency [3]: inactive
- Potency [6]: inactive
- Potency [4]: 14800 nM (active)

SMILES: NC(=O)c1cccc(-c2cccc(OC(=O)NC3CCCCC3)c2)c1
- Potency [1]: inactive
- Potency [2]: inactive
- Potency [6]: inactive
- Potency [4]: inactive
- Potency [5]: inactive

SMILES: CCNC(=O)c1cc2c(-c3cc(OCCN4CCCC4)c(Cl)cc3Cl)nc(N)nc2s1
- Potency [1]: inactive
- Potency [3]: 1480 nM (active)
- Potency [7]: 1050 nM (active)
- Potency [6]: 2090 nM (active)
- Potency [4]: 935 nM (active)
- Potency [5]: 1660 nM (active)

SMILES: COc1cc(C[C@@H](CO)[C@H](CO)Cc2ccc(O)c(OC)c2)ccc1O
- Potency [1]: inactive
- Potency [2]: inactive
- Potency [7]: 662 nM (active)
- Potency [4]: 4690 nM (active)
- Potency [5]: inactive

SMILES: COc1ccc(Nc2nccc(NCCO)n2)cc1
- Potency [1]: inactive
- Potency [2]: inactive
- Potency [6]: inactive
- Potency [4]: inactive
- Potency [5]: inactive

SMILES: CC(C=CC=C(C)C=CC1=C(C)CCCC1(C)C)=CC=CC=C(C)C=CC=C(C)C=CC1=C(C)CCCC1(C)C
- outcome [1]: inactive [at 0.4 µM]
- outcome [2]: inactive [at 0.409 µM]
- Potency [4]: 20900 nM (active)

SMILES: CC(C(C)N1CC(=O)NC(=O)C1)N1CC(=O)NC(=O)C1 (stereo unspecified)
- Potency [1]: inactive
- Potency [2]: inactive
- Potency [6]: inactive
- Potency [4]: 332 nM (active)

SMILES: N[C@H]1CN(c2c(F)cc3c(=O)c(C(=O)O)cn(C4C[C@@H]4F)c3c2Cl)CC12CC2 (stereo partly specified)
- Potency [1]: inactive
- Potency [8]: inactive
- Potency [9]: inactive
- outcome [10]: inactive
- Potency [11]: inactive
- Potency [3]: inactive
- Potency [6]: inactive
- Potency [4]: inactive
- Potency [5]: inactive
